These results are taken from PubChem BioAssay (EPA / NIEHS).

Experiment [1] has as its target human Retinoid X Receptor beta (RXRb), RXRB (gene 6257) (UniProt P28702). Description: ATG_RXRb_TRANS: Attagene TRANS-FACTORIAL HepG2 Assay for human Retinoid X Receptor beta (RXRb) (AID 2283013; active = hit-call score of the fitted dose curve at least 0.9, where 1 is the maximum). A digest of the protocol:
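Chimeric receptor-Gal4 activity was assessed in transiently transfected human HepG2 cells after 24 h exposure. Transcripts from GAL4-UAS reporters were quantified by fluorescent RT-PCR and capillary electrophoresis, with DMSO as negative control and baseline.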

Read-out in experiment [2]: Interleukin-1 alpha (IL1a), IL1A (gene 3552)
Description: BSK_BE3C_IL1a: BioMAP Diversity Plus: BE3C Assay for Interleukin-1 alpha (IL1a) Biomarker Activity (AID 2283016). Particulars: primary human bronchial epithelial cells; actives raise or lower the signal. An outline of the steps: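 Signal from IL-1a ELISA, taken 24 h after chemical dosing of human bronchial epithelial cells, is compared with DMSO as baseline using bidirectional curve fitting.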

Read-out in experiment [3]: Monocyte Chemoattractant Protein-1 (MCP1), CCL2 (gene 6347)
Description: BSK_3C_MCP1: BioMAP Diversity Plus: 3C Assay for Monocyte Chemoattractant Protein-1 (MCP1) Biomarker Activity (AID 2283017). As to conditions: primary human endothelial cells (HUVEC); actives raise or lower the signal. A digest of the protocol:
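MCP-1 was measured by ELISA 24 h after dosing in primary HUVEC 3C cultures and fitted in both directions relative to DMSO; cytotoxicity was checked by SRB total-protein staining in parallel wells.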

Read-out in experiment [4]: Monocyte Chemoattractant Protein-1 (MCP1), CCL2 (gene 6347)
Description: BSK_4H_MCP1: BioMAP Diversity Plus: 4H Assay for Monocyte Chemoattractant Protein-1 (MCP1) Biomarker Activity (AID 2283018). Particulars: primary human endothelial cells (HUVEC); actives raise or lower the signal. A digest of the protocol: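 Endothelial cells from umbilical vein were treated with test chemical, then after 24 h MCP-1 levels were quantified by ELISA; endpoint values came from bidirectional fitting with DMSO as baseline of activity.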

Read-out in experiment [5]: Human Leukocyte Antigen - DR isotype (HLADR), HLA-DRA (gene 3122)
The experiment in a line: BSK_3C_HLADR: BioMAP Diversity Plus: 3C Assay for Human Leukocyte Antigen - DR isotype (HLADR) Biomarker Activity (AID 2283019).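 As to outcome: ELISA of cell-surface HLA-DR on HUVEC 24 h after dosing.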 Particulars: primary human endothelial cells (HUVEC); actives raise or lower the signal. An outline of the steps:
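Bidirectional fitting against DMSO was applied to the HLA-DR ELISA signal from human umbilical vein endothelial cells, 24 h post-dose. Cytotoxicity came from parallel SRB total-protein staining; 3C proliferation was counted by SRB at 48 h.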

Read-out in experiment [6]: Interleukin-8 (IL8), CXCL8 (gene 3576)
The experiment in a line: BSK_3C_IL8: BioMAP Diversity Plus: 3C Assay for Interleukin-8 (IL8) Biomarker Activity (AID 2283020). As to conditions: primary human endothelial cells (HUVEC); actives raise or lower the signal. An outline of the steps: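 Endothelial primary cells of human umbilical vein origin are dosed with chemical; after 24 h the IL-8 biomarker is measured by ELISA, and concentration–response is fitted in both directions versus DMSO.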

Read-out in experiment [7]: Monokine induced gamma interferon (MIG), CXCL9 (gene 4283)
Description: BSK_3C_MIG: BioMAP Diversity Plus: 3C Assay for Monokine induced gamma interferon (MIG) Biomarker Activity (AID 2283021). Particulars: primary human endothelial cells (HUVEC); actives raise or lower the signal. A digest of the protocol:
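Endothelial primary cells (human umbilical vein) are dosed with test chemical in the 3C system. MIG levels are measured by ELISA at 24 h and fitted in both directions relative to DMSO.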

In experiment [8] the target is human Vitamin D Receptor (VDR), VDR (gene 7421) (UniProt P11473). Description: ATG_VDR_TRANS: Attagene TRANS-FACTORIAL HepG2 Assay for human Vitamin D Receptor (VDR) (AID 2283022; active = hit-call score of the fitted dose curve at least 0.9, where 1 is the maximum). A digest of the protocol:
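Transactivation by an exogenous VDR-Gal4 chimera in transiently transfected HepG2 cells was measured as reporter transcript level 24 hours after chemical treatment. RT-PCR products were analysed by capillary electrophoresis and fitted in the positive direction relative to DMSO.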

Experiment [9] in a line: BSK_3C_SRB: Viability Assessment in the BioMAP Diversity Plus: 3C Assay (AID 2283023).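 Also: fitted both ways against DMSO so a hit may be signal rise or drop.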 As to conditions: primary human endothelial cells (HUVEC). A digest of the protocol: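 Cytotoxicity readout in parallel HUVEC 3C cultures: after 24 h compound exposure, cells fixed with 10% TCA, stained with 0.1% SRB and read at 560 nm. Gain or loss relative to DMSO fitted.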
Read-out in experiment [10]: Matrix Metallopeptidase 1 (MMP1), MMP1 (gene 4312)
Description: BSK_BE3C_MMP1: BioMAP Diversity Plus: BE3C Assay for Matrix Metallopeptidase 1 (MMP1) Biomarker Activity (AID 2283024). Particulars: primary human bronchial epithelial cells; actives raise or lower the signal. An outline of the steps: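 MMP1 signal, measured by ELISA after a 24 h chemical exposure of human primary bronchial epithelial cells, is analysed with bidirectional fitting using DMSO as negative control.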

The nature of experiment [11]: BSK_3C_Vis: BioMAP Diversity Plus: 3C Assay for Morphology Visualization (AID 2283025).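 Also: fitted both ways so gain or loss versus DMSO counts.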 Particulars: primary human endothelial cells (HUVEC). A digest of the protocol: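 Morphology read by light microscopy serves as a background control for the multiplexed 3C assay in human umbilical vein endothelial cells, taken 24 h after dosing, with DMSO as the negative control and bidirectional curve fitting.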

Read-out in experiment [12]: Pselectin, SELP (gene 6403)
The experiment in a line: BSK_4H_Pselectin: BioMAP Diversity Plus: 4H Assay for Pselectin Biomarker Activity (AID 2283026). As to conditions: primary human endothelial cells (HUVEC); actives raise or lower the signal. An outline of the steps: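 Endothelial primary cells (human umbilical vein) are dosed, incubated 24 h, and assayed for surface P-selectin by ELISA; responses in either direction are fitted relative to the DMSO negative control.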

The nature of experiment [13]: BSK_4H_SRB: Viability Assessment in the BioMAP Diversity Plus: 4H Assay (AID 2283027).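 Also: cells exposed to compound for 24 h before staining.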 As to conditions: primary human endothelial cells (HUVEC). An outline of the steps: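 Cytotoxicity read-out in primary human endothelial cells: after 24 h compound exposure, cells were TCA-fixed (10%), stained with 0.1% SRB and absorbance taken at 560 nm. Values fitted in both directions relative to DMSO.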

Experiment [14] can be described thus: BSK_BE3C_SRB: Viability Assessment in the BioMAP Diversity Plus: BE3C Assay (AID 2283028). Particulars: primary human bronchial epithelial cells. A digest of the protocol:
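Cytotoxicity read-out: SRB (0.1%) staining of TCA-fixed (10%) human lung bronchial epithelial cells, absorbance 560 nm, 24 h post-dosing. Curves fitted both directions relative to DMSO.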

Read-out in experiment [15]: Thrombomodulin, THBD (gene 7056)
Description: BSK_3C_Thrombomodulin: BioMAP Diversity Plus: 3C Assay for Thrombomodulin Biomarker Activity (AID 2283029). Particulars: primary human endothelial cells (HUVEC); actives raise or lower the signal. An outline of the steps:
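Endothelial cells from umbilical vein are dosed with test chemical and incubated 24 h. Thrombomodulin is then quantified by ELISA, with DMSO serving as negative control and activity baseline.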

In experiment [16] the target is human Thyroid Receptor alpha (THRa1), THRA (gene 7067) (UniProt P10827). Description: ATG_THRa1_TRANS: Attagene TRANS-FACTORIAL HepG2 Assay for human Thyroid Receptor alpha (THRa1) (AID 2283014; active = hit-call score of the fitted dose curve at least 0.9, where 1 is the maximum). A digest of the protocol: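 Transcripts from GAL4-UAS-driven reporters, measured after 24 h compound exposure by RT-PCR plus capillary electrophoresis of 6-FAM-labeled fragments, were fitted for gain of signal relative to DMSO. Cells: transiently transfected HepG2 expressing NR-Gal4 chimeras.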

Records with an inconclusive call do not appear. Active and inactive are the calls of the source. The calls were made as follows, unless noted: active = hit-call score of the fitted dose curve at least 0.9, where 1 is the maximum; inactive = score below 0.9.

human Retinoid X Receptor beta (RXRb), RXRB (gene 6257), sequence (P28702 whole entry, looked up, the tested form may be a part): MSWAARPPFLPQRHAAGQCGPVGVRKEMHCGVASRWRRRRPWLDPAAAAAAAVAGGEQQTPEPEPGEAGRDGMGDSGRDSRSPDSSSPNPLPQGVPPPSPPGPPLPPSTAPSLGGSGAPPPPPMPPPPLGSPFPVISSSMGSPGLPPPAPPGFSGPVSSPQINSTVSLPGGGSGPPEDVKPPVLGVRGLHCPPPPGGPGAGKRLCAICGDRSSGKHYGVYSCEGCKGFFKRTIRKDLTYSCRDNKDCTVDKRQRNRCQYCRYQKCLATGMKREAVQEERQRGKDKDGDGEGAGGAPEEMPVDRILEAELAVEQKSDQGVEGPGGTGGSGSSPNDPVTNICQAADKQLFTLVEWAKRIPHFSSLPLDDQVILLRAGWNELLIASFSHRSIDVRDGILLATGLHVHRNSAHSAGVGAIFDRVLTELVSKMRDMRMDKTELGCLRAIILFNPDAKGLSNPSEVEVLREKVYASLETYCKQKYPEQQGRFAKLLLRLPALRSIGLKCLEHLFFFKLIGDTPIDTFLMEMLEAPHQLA
human Vitamin D Receptor (VDR), VDR (gene 7421), sequence (P11473 whole entry, looked up, the tested form may be a part): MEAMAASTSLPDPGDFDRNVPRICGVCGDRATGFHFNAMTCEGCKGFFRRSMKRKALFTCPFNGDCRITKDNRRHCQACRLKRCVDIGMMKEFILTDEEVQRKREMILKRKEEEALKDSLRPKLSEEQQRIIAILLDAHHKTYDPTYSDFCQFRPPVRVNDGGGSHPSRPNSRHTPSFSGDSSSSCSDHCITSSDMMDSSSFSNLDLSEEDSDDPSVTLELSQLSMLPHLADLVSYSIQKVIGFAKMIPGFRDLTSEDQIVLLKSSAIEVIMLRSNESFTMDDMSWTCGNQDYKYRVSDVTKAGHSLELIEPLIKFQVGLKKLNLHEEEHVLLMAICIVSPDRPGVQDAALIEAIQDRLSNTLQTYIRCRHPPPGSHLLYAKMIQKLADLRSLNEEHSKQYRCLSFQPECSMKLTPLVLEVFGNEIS
human Thyroid Receptor alpha (THRa1), THRA (gene 7067), sequence (P10827 whole entry, looked up, the tested form may be a part): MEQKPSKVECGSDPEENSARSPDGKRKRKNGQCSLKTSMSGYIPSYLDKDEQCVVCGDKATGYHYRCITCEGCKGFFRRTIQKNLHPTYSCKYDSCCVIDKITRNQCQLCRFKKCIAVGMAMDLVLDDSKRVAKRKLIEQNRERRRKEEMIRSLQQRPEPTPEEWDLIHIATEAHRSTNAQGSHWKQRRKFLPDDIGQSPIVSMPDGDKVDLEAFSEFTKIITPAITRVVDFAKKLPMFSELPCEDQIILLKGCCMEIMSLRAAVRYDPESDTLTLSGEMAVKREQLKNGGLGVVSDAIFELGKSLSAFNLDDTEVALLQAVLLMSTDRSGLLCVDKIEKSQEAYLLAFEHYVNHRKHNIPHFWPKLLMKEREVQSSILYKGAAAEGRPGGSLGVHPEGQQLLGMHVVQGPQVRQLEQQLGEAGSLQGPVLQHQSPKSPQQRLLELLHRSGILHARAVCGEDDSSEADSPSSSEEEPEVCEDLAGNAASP

`C=CC(=O)NC(C)(C)C`: the compound was classed as inactive in [1], in experiment [2], in experiment [3], in experiment [4], in [5] and in experiment [6]. The outcome in [7], in experiment [8], in experiment [9], in experiment [10], in [11] and in experiment [12] was inactive. Also, the outcome in [13], in experiment [14] and in experiment [15] was inactive.
As to `Cc1c(O)cccc1O`, the result in [2], in [3], in [4], in experiment [5], in experiment [6] and in experiment [7] was inactive. In addition, the outcome in experiment [9], in experiment [10], in experiment [11], in [12], in [13] and in [14] was inactive. The result in [15] was inactive.
Consider `Cc1cccc(C(C)(C)C)c1O`, for which, in experiment [1], the AC50 was 46.4 µM (active). Also, the result in experiment [8] was inactive.
Turning to `CCCCCCOc1ccc(N)cc1`, the result in experiment [8] was inactive.
For the compound `Cc1c(C(=O)c2c[nH]n(C)c2=O)ccc(S(C)(=O)=O)c1C1=NOCC1`, the compound was called inactive in [8].
In the case of `Nc1ccc(C(=O)OCCCOC(=O)c2ccc(N)cc2)cc1`, the outcome in experiment [16] and in experiment [8] was inactive.
With `CC1(C)[C@@H]2CC[C@@]1(C)C(=O)C2`, the compound was classed as inactive in experiment [16] and in [8].
As for `CO[Si](C)(C)OC`, in experiment [16], the compound was called inactive.
In the case of `O=C1CCCCCCCCCCCN1`, in [1], the AC50 is 33.8 µM (active). Besides, the result in [2], in experiment [3], in [4], in experiment [5], in experiment [6] and in experiment [7] was inactive. For the same compound, the result in [9], in experiment [10], in experiment [11], in experiment [12], in experiment [13] and in [14] was inactive. In [15], the outcome was inactive.
In the case of `CCC1(C)C(=O)N(Cl)C(=O)N1Cl` (stereo not drawn), the result in experiment [1], in [2], in [3], in [4], in [5] and in experiment [6] was inactive. Also, the result in [7], in experiment [9], in [10], in experiment [11], in experiment [12] and in experiment [13] was inactive. Besides, the result in [14] and in experiment [15] was inactive.
With `CCCCCOC(=O)CCCCC`, in experiment [16], the call was inactive.
`CCCC=C(C=O)CC`: the outcome in experiment [8] was inactive.
Consider `CC(C)CCCCCOC(=O)CS`, for which the compound was called inactive in experiment [1], in [2], in experiment [3], in [4], in experiment [5] and in [6]. In addition, the result in experiment [7], in experiment [9], in experiment [10], in experiment [11], in [12] and in [13] was inactive. The outcome in experiment [14] and in experiment [15] was inactive.
As to `C1CNCCN1`, the outcome in experiment [2], in [3], in [4], in experiment [5], in [6] and in [7] was inactive. Also, the outcome in [9], in experiment [10], in [11], in experiment [12], in [13] and in experiment [14] was inactive. Also, the outcome in experiment [15] was inactive.
As for `CCN1CCCC1=O`, the compound was called inactive in experiment [16] and in experiment [8].
In the case of `Cc1noc(NS(=O)(=O)c2ccc(N)cc2)c1C`, the outcome in experiment [16] was inactive.
Turning to `CCOB(OCC)OCC`, the outcome in experiment [1], in experiment [16] and in experiment [8] was inactive.
Consider `O=C(Oc1ccccc1)c1ccccc1C(=O)Oc1ccccc1`, for which the result in experiment [2], in experiment [3], in experiment [4], in experiment [6], in experiment [7] and in experiment [10] was inactive. The outcome in experiment [11], in [12], in experiment [13], in experiment [14] and in experiment [15] was inactive. In addition, the AC50 in [5] and in experiment [9] was 20 µM (active) each time.

One may read the AC50 as the concentration giving half of the maximal activity seen.
